In PubChem BioAssay (EPA / NIEHS):
The source made the active and inactive calls. Rule for the calls: active = hit-call score of the fitted dose curve at least 0.9, where 1 is the maximum; inactive = score below 0.9.

Experiments:
[1] = ATG_ISRE_CIS: Attagene CIS-FACTORIAL HepG2 Assay for human Interferon Regulatory Factor 1 (IRF1) binding to an Interferon-Stimulated Response Element (ISRE) (AID 2282948); conditions: HepG2 ISRE cis-reporter (Attagene), mRNA transcription readout; actives raise or lower the signal
Procedure, shortened: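 Multiplexed mRNA reporter readout in human liver HepG2 cells: cis-element-driven reporters transfected, compound added for 24 h, transcripts amplified, fluorescently labelled and sized by capillary electrophoresis; curve fitting bidirectional against DMSO.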

[2] = ATG_M_06_CIS: Attagene CIS-FACTORIAL HepG2 Assay for M06 Transcription Factor (Internal Marker) (AID 2282950); conditions: HepG2 Attagene CIS-FACTORIAL M06 internal marker reporter; actives raise or lower the signal
Procedure, shortened: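 Cells (HepG2, transiently carrying cis-driven reporter units) receive chemical for 24 h before RNA isolation. Reporter cDNA is PCR-amplified, FAM-labelled by primer extension, HpaI-digested and sized on a capillary analyser.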

[3] = biological target: Hypoxia-inducible factor 1-alpha (Homo sapiens) (UniProt Q16665); assay: ATG_HIF1a_CIS: Attagene CIS-FACTORIAL HepG2 Assay for human Hypoxia Inducible Factor 1 (HIF1A) (AID 2282951); conditions: HepG2 Attagene cis-factorial HIF1a reporter transcription; actives raise or lower the signal
Chain of Hypoxia-inducible factor 1-alpha (Homo sapiens) (Q16665 whole entry, looked up): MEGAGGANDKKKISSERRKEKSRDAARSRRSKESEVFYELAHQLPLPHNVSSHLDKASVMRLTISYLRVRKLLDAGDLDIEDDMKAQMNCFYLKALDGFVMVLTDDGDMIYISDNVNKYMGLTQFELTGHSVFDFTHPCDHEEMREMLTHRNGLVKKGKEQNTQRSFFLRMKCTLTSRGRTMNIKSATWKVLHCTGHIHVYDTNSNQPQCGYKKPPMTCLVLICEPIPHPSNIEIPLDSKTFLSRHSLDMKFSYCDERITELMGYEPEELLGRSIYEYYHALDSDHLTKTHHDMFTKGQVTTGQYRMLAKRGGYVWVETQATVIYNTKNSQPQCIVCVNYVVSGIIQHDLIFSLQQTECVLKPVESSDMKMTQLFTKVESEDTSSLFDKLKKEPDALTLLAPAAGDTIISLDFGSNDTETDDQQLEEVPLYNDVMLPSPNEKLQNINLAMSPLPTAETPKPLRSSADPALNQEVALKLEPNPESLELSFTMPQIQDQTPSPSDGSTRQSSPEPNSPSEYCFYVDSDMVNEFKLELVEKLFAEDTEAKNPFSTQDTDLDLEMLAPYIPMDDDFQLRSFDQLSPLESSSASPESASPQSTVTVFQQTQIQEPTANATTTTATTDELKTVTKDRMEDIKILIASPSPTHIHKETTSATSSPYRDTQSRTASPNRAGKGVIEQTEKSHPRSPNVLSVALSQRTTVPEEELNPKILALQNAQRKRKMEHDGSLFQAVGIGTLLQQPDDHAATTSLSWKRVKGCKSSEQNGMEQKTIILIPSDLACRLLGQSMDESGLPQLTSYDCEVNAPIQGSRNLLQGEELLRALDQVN
Procedure, shortened: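 Endogenous-TF cis reporter readout, human HepG2 cells, 24 h incubation; mRNA detected via RT-PCR and capillary electrophoresis fluorescence; DMSO-normalised bidirectional fitting.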

[4] = biological target: Hepatocyte nuclear factor 6 (Homo sapiens) (UniProt Q9UBC0); assay: ATG_HNF6_CIS: Attagene CIS-FACTORIAL HepG2 Assay for human Hepatocyte Nuclear Factor 6 (HNF6) (AID 2282952); conditions: HepG2 Attagene cis-factorial HNF6 reporter transcription; actives raise or lower the signal
Chain of Hepatocyte nuclear factor 6 (Homo sapiens) (Q9UBC0 whole entry, looked up): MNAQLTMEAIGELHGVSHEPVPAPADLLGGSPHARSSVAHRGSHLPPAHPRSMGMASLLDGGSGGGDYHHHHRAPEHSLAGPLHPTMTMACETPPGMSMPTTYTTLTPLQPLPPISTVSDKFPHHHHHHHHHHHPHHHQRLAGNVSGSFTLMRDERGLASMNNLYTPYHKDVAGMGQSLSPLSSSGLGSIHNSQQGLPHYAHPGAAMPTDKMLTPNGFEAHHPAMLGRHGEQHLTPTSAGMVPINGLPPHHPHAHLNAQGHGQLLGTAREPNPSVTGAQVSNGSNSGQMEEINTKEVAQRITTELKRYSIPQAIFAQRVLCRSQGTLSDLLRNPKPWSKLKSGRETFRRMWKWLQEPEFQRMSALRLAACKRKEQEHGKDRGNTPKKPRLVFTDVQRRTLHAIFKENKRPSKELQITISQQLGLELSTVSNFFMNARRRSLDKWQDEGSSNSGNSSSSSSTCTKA
Procedure, shortened: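 Endogenous transcription factor activity in human HepG2 liver cells was captured through cis-regulated reporter constructs. After 24 h treatment, reporter mRNA was measured by RT-PCR with capillary electrophoresis, and activity was fitted in both directions relative to DMSO.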

[5] = biological target: Heat shock factor protein 1 (Homo sapiens) (UniProt Q00613); assay: ATG_HSE_CIS: Attagene CIS-FACTORIAL HepG2 Assay for human Heat Shock Transcription Factor 1 (HSE) (AID 2282953); conditions: HepG2 HSE cis-reporter, Attagene RNA transcription; actives raise or lower the signal
Chain of Heat shock factor protein 1 (Homo sapiens) (Q00613 whole entry, looked up): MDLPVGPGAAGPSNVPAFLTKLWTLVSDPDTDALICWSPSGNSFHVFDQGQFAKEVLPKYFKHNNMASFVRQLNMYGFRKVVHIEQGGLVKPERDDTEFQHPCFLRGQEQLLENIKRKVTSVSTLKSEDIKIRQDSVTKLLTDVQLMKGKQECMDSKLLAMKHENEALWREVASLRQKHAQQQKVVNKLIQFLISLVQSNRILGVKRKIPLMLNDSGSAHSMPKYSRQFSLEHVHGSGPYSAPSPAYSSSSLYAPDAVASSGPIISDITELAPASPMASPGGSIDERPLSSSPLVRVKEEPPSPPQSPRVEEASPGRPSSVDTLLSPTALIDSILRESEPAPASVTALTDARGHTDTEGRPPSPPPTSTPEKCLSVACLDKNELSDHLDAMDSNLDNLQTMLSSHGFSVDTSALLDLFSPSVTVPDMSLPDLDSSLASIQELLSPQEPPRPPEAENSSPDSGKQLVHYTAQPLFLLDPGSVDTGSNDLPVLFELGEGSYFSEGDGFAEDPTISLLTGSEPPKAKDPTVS
Procedure, shortened: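 Liver-derived HepG2 cells carry transiently introduced multiple reporter units governed by cis promoters. Reporter RNA measured 24 h post-dose through reverse transcription, PCR amplification, fluorescent labelling and capillary electrophoresis, normalised to DMSO.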

[6] = ATG_MRE_CIS: Attagene CIS-FACTORIAL HepG2 Assay for human Metal Responsive Element (MRE) (AID 2282954); conditions: HepG2 MRE cis-reporter transcription, Attagene multiplex; actives raise or lower the signal
Procedure, shortened: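 RT-PCR/capillary electrophoresis readout of reporter mRNA, 24 h post-dosing, in HepG2 cells transfected with multiplexed cis-regulated reporter constructs. Gain or loss of signal fitted bidirectionally against DMSO baseline.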

[7] = ATG_PBREM_CIS: Attagene CIS-FACTORIAL HepG2 Assay for human Phenobarbital-responsive Enhancer Module (PBREM) (AID 2282955); conditions: HepG2 PBREM cis-reporter, Attagene multiplexed transcription; actives raise or lower the signal
Procedure, shortened: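 Readout: reporter mRNA, fluorescent RT-PCR fragments separated by capillary electrophoresis. System: HepG2 transiently transfected with cis-regulated reporter units. Exposure: 24 h. Analysis: bidirectional, DMSO baseline.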

[8] = ATG_PXRE_CIS: Attagene CIS-FACTORIAL HepG2 Assay for human Pregnane X Receptor Element (PXRE) (AID 2282957); conditions: HepG2 Attagene CIS-FACTORIAL PXRE reporter, mRNA; actives raise or lower the signal
Procedure, shortened: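 Endogenous transcription factor activity in HepG2 was gauged through induction of reporter mRNA driven by a cis-regulating promoter element, sampled 24 h post-treatment. Activity was fitted in both directions against DMSO negative control.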

[9] = ATG_PPRE_CIS: Attagene CIS-FACTORIAL HepG2 Assay for human Peroxisome Proliferator-activated Response Element (PPRE) (AID 2282958); conditions: HepG2 PPRE cis-element reporter, Attagene transcription factor profiling; actives raise or lower the signal
Procedure, shortened: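 After human HepG2 hepatoma cells were transiently transfected with cis-promoter reporter constructs, they were exposed to test chemicals for 24 hours. Reporter RNA was then reverse-transcribed, PCR-amplified, FAM-labeled, HpaI-digested and quantified by capillary electrophoresis.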

[10] = ATG_RORE_CIS: Attagene CIS-FACTORIAL HepG2 Assay for human RAR-related Orphan Receptor Element (RORE) (AID 2282959); conditions: HepG2 Attagene cis-factorial RORE reporter, mRNA; actives raise or lower the signal
Procedure, shortened: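 Measured here: transcript induction of a cis-regulated reporter in HepG2 cells transiently transfected via FuGene 6. After 24 h, RNA was processed by RT-PCR and fluorescent capillary electrophoresis; DMSO defined baseline activity.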

[11] = ATG_Sox_CIS: Attagene CIS-FACTORIAL HepG2 Assay for human SRY-box transcription factor (SOX) (AID 2282960); conditions: HepG2 Attagene cis-factorial SOX reporter, mRNA; actives raise or lower the signal
Procedure, shortened: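 Using transiently transfected HepG2 cells, reporter transcription driven by cis elements was assessed 24 h after dosing. Signal was fluorescence of capillary-separated RT-PCR products, with DMSO defining baseline activity.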

[12] = biological target: Transcription factor Sp1 (Homo sapiens) (UniProt P08047); assay: ATG_Sp1_CIS: Attagene CIS-FACTORIAL HepG2 Assay for human Specificity Protein 1 (Sp1) (AID 2282961); conditions: HepG2 Sp1 cis-reporter transcription, actives raise or lower the signal
Chain of Transcription factor Sp1 (Homo sapiens) (P08047 whole entry, looked up): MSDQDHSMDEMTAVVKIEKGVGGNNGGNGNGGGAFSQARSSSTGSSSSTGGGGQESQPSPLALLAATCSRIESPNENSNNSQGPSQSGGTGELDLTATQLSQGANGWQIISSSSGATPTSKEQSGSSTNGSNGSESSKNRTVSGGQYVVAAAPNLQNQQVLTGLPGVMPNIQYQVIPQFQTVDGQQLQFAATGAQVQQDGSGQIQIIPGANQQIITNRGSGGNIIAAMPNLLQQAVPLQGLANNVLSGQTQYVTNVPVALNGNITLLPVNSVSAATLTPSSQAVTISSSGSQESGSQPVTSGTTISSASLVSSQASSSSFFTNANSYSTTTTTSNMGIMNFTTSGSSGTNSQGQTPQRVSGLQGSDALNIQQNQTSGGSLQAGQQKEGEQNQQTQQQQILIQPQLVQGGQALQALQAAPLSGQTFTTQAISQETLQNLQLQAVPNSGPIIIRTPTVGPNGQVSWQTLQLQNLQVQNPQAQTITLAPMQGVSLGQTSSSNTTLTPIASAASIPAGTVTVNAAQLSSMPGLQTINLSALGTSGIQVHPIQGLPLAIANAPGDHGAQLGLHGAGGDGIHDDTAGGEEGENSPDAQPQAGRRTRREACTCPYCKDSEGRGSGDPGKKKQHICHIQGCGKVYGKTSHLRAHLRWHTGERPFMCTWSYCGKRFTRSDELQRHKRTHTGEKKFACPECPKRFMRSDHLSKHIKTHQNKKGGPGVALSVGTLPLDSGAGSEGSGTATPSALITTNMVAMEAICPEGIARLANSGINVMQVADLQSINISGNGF
Procedure, shortened: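 After transient transfection of HepG2 cells with cis-promoter reporter units and 24 h chemical treatment, reporter transcripts were quantified by RT-PCR and capillary electrophoresis fluorescence. Gain- and loss-of-signal fitted against DMSO.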

[13] = ATG_SREBP_CIS: Attagene CIS-FACTORIAL HepG2 Assay for human Sterol Regulatory Element Binding (SREBP) (AID 2282962); conditions: HepG2 Attagene cis-factorial SREBP reporter, mRNA; actives raise or lower the signal
Procedure, shortened: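 Endogenous factor activity is measured in HepG2 through multiplexed reporter units under cis-element control. Following a 24 h incubation, reporter transcripts are reverse-transcribed, PCR-amplified and sized by capillary electrophoresis; activity is fitted in both directions relative to DMSO.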

[14] = ATG_TA_CIS: Attagene CIS-FACTORIAL HepG2 Assay for human TA Basal Promoter (AID 2282964); conditions: HepG2 Attagene CIS-factorial TA basal promoter reporter; actives raise or lower the signal
Procedure, shortened: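 Background internal-marker endpoint from a 52-component HepG2 cis-reporter panel. Cells treated 24 h; reporter transcripts quantified via RT-PCR and CE fluorescence against DMSO baseline.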

[15] = ATG_TCF_b_cat_CIS: Attagene CIS-FACTORIAL HepG2 Assay for human T-Cell-Factor with beta-catenin (TCF/b-cat) (AID 2282965); conditions: HepG2 TCF/beta-catenin cis-reporter transcription, actives raise or lower the signal
Procedure, shortened: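 HepG2, transient MRTU transfection, cis-element-driven reporters (endogenous TFs). 24 h compound exposure. Readout: reporter mRNA by RT-PCR + 6-FAM primer extension, HpaI digest, capillary electrophoresis. Gain/loss fit vs DMSO baseline.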

[16] = ATG_TAL_CIS: Attagene CIS-FACTORIAL HepG2 Assay for human TAL Basal Promoter (AID 2282966); conditions: HepG2 Attagene cis-factorial TAL promoter reporter; actives raise or lower the signal;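 note: background control endpoint measuring basal TAL promoter reporter mRNA not a specific factor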
Procedure, shortened: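 Endogenous transcription-factor activity is sensed in HepG2 cells through transfected cis-promoter reporter constructs. After 24 h dosing, reporter transcripts are quantified by RT-PCR and capillary electrophoresis. Gain or loss of signal is fitted relative to DMSO.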

[17] = ATG_GRE_CIS: Attagene CIS-FACTORIAL HepG2 Assay for human Glucocorticoid Response Elements (GRE) (AID 2282947); conditions: HepG2 GRE cis-reporter, Attagene multiplex mRNA; actives raise or lower the signal
Procedure, shortened: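 Read-out: fluorescent reporter-transcript fragments separated by capillary electrophoresis after RT-PCR. Transiently transfected HepG2 cells carrying cis-element-driven reporter units were dosed for 24 h; gain or loss of signal fitted against DMSO control.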

[18] = biological target: Paired box protein Pax-6 (Homo sapiens) (UniProt P26367); assay: ATG_Pax6_CIS: Attagene CIS-FACTORIAL HepG2 Assay for human Paired Box 6 (PAX6) (AID 2282956); conditions: HepG2 CIS-FACTORIAL PAX6 reporter transcription, RNA readout; actives raise or lower the signal
Chain of Paired box protein Pax-6 (Homo sapiens) (P26367 whole entry, looked up): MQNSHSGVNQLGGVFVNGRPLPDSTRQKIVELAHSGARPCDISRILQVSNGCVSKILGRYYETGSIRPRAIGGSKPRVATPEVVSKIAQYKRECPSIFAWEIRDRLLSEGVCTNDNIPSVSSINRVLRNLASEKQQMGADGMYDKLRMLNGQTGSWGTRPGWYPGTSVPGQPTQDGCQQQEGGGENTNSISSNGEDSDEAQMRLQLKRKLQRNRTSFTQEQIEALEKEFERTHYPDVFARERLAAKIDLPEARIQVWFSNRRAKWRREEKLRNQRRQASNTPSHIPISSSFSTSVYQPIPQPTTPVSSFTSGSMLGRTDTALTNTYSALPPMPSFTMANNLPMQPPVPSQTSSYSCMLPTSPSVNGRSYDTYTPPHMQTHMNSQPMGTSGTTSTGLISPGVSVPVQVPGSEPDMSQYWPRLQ
Procedure, shortened: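 Fluorescent RT-PCR products separated by capillary electrophoresis report PAX6-linked promoter mRNA in HepG2 cells 24 h post-dose. Curves fitted bidirectionally, DMSO as negative control.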

[19] = ATG_M_32_CIS: Attagene CIS-FACTORIAL HepG2 Assay for M32 Transcription Factor (Internal Marker) (AID 2282949); conditions: HepG2 Attagene cis-factorial M32 reporter, mRNA; actives raise or lower the signal;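 note: background control marker of the multiplexed CIS panel rather than a real target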
Procedure, shortened: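 Transient MRTU transfection of HepG2; 24 h compound treatment; TriZol RNA, oligo(dT) RT, reporter PCR, 6-FAM primer extension, HpaI cut, CE. Gain/loss of signal vs DMSO.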

Row | SMILES | outcome [1] | outcome [2] | outcome [3] | outcome [4] | outcome [5] | outcome [6] | outcome [7] | outcome [8] | outcome [9] | outcome [10] | outcome [11] | outcome [12] | outcome [13] | outcome [14] | outcome [15] | outcome [16] | outcome [17] | AC50 [8] | outcome [18] | outcome [19]
1 | COc1c(Cl)ccc(Cl)c1C(=O)O | inactive | inactive | inactive | inactive | inactive | inactive | inactive | inactive | inactive | inactive | inactive | inactive | inactive | inactive | inactive | inactive | – | – | – | –
2 | OB(O)O | inactive | inactive | inactive | inactive | inactive | inactive | inactive | – | inactive | inactive | inactive | inactive | inactive | inactive | inactive | inactive | inactive | 81.3 µM (active) | – | –
3 | COC(=O)c1ccccc1C(=O)O | inactive | inactive | inactive | inactive | inactive | inactive | inactive | inactive | inactive | inactive | inactive | inactive | inactive | inactive | inactive | – | inactive | – | – | –
4 | CCOC(=O)C(C)Oc1ccc(Oc2cnc3cc(Cl)ccc3n2)cc1 (stereo not given) | inactive | inactive | inactive | inactive | – | inactive | inactive | – | inactive | inactive | inactive | inactive | inactive | inactive | inactive | – | inactive | 35.1 µM (active) | inactive | –
5 | O=C(O)c1ccccc1 | inactive | inactive | inactive | inactive | – | inactive | inactive | inactive | – | inactive | inactive | inactive | inactive | inactive | inactive | – | – | – | inactive | inactive
